Results from PubChem BioAssay AID1347423 (Functional Genomics Laboratory (NCATS/FGL), 2020).
About 210 (0.4%) of roughly 52,000 sequences were called active. The sample as a whole holds a higher share of actives than the screen did. A number with no mark means an inactive call.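 The calls were made as follows: active = gene whose silencing raises cell survival under the drug, median off-target-corrected z-score across its silencing RNAs 2 or more; inactive = the rest.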

experiment: Resistance to Poly (ADP-Ribose) Polymerase inhibitor: Gene Identification via Genome-wide siRNA Screen; details: mouse BRCA2 R2336H ES cells, olaparib, CellTiter-Glo viability; active compounds read high
From the text: The role of Poly (ADP-Ribose) Polymerase (PARP) proteins in DNA repair has been elegantly utilized for the synthetic lethality-based treatment of BRCA-deficient tumors by PARP inhibitors. PARP inhibitors are now being used for treatment of BRCA-deficient breast and ovarian cancers. […] While several mechanisms of drug resistance have been identified, majority of these tumors develop drug resistance due to unknown causes. To identified novel regulators of chemo-resistance in BRCA2-mutated cells, we performed a genome wide siRNA library screen. We have found ES cells expressing a hypomorphic allele of BRCA2 to be hypersensitive to PAPP inhibitors (such as olaparib). We used ES cells expressing a mutant allele of BRCA2 that has a single amino acid substitution at position 2336 (arginine to histidine, R2336H). The screen was conducted using an Ambion (Thermo) Silencer Mouse Genome siRNA collection. The library targets 17,575 mouse genes with 3 siRNAs per gene. TET2 (E130014J05Rik) was identified as a top candidate.
Transfections were performed in 384 well plates (Corning 3707). Plates were coated with 0.1% gelatin in H2O overnight at ambient temperature. Gelatin solution was aspirated (BioTek EL406) and siRNAs were printed using a Bravo VPrep liquid handler integrated within a BioCel automation platform (Agilent). Cell viability was measured using CellTiter Glo (Promega). For transfections, […] of serum free media containing Lipofectamine RNAiMax […] was added to wells containing siRNA (0.8pmol). Lipid and siRNA were allowed to complex for 45 min at ambient temperature before addition of 1000 cells in DMEM, 30% FBS to yield final transfection mixtures containing 20 nM siRNA in DMEM, 15% FBS. PARPi (olaparib, AZD2281) was added 48 h post-transfection (500 nM) and viability (CellTiter Glo, Promega) was assayed 72 h later on a PerkinElmer Envision 2104 Multilabel plate reader. Ambion Silencer Select Negative Control #2 was incorporated on all screening plates (16 wells) and the median negative control value on each plate was used for normalization. An siRNA targeting Trp53 was used as a positive control. This control yielded a median protective effect of ~1.9 fold versus negative control throughout the screen. The median absolute deviation (MAD) based z-score was calculated for each siRNA. Genes were then ranked by taking the median value for all siRNAs tested against a given gene. Scores were also adjusted for seed-based off-target effects to help deprioritize likely false positives.

Sequence	z-score
GGAUAGUAACGGAAACUUGTT against Usp25	2.49
GGAGAACUGUCAGAACGAGTT against Gpx2	-2.7
GGGUCCCUAAGCAUGUUCCTT against Slfn10	1.48
GGUUAUCACUCCUCAACAATT against Foxp1	-0.826
GGCCAAUUUGAAUAAUCUATT against Zfp119	0.0816
GGAGAGAAAGAAGUUGUUGTT against Lcn5	2.43
GGAAGAGGUUGAGAUCCAATT against Pogk	0.561
GGAAUGCCGGAUUGCUCACTT against BC008163	1.25
GCCCAUUAUUUUCGGACUGTT against Olfr845	-2.22
GACCGAGUUCAAAGCGAACTT against Atp5e	-2.59
GGCCUCCCUACUUGAAGACTT against Crip3	1.71 (active)
GCAUUCAAGCAACCACGAATT against Ptdss1	-0.153
GCCUUCAAAUGAAGGAAGGTT against Olfr699	-0.519
GGCAAACAAAUGGUUUGUUTT against D430030K24Rik	2.76 (active)
GGACAGAGUUCGAUCGACUTT against BC021523	-0.107
GGCUUAUCAGUCCAUGAAGTT against BC022224	1.93
GGUGGAAUGAAAUAUGAAGTT against Ptp4a1	0.0271
GGAAGAAGAGCUCUUUAAATT against Acate2	0.108
GGUAACUGAGAAAACCAGATT against Adam29	1.12 (active)
CCAACUUUCUCUUAGGAAATT against Gm580	0.9
GCGAGUUGGAAUUGAGAUCTT against Casp8	0.155
GGACAAGGAUAGUAGUAAGTT against Adprt1	3.83 (active)
GGCAUCACUGAUGAAUGAATT against Pacsin2	-0.947 (active)

Sequence	z-score
GGAGCCAAGUGUGAUUACATT against Pias3	-1.38 (active)
GGAAGAUGUCCAAACCCGCTT against Tm4sf7	0.167
GGGAAAUGUGUGUUAUCUGTT against Rnf126	1.17
GGAAGUCCGUUUUUAAGAATT against 4732429I09Rik	-0.792
GGCAAGAAUCAAGGAGAGATT against Nek1	1.44
GGUCCUCUAAAGAAUAAAGTT against Ela3b	0.513 (active)
GGAUUCGAUUCUUCCAAAATT against Peli2	-1.02
GGAAGAAAGCCAUUUGCUUTT against 4632412I24Rik	0.766
CCCUCCAAGAUAGAAGCGGTT against 2610021K21Rik	0.124
GCAGGUGCCAACAUUAUUGTT against 0610039C21Rik	1.5
GGACUGCUAUGGGUCUUCATT against Clk3	-1.64
GCCCUUUGGAUAACAGUGATT against Sufu	-0.968
CGAAGCUAAAGGAUAUAGATT against 1110025H10Rik	0.236
GGUCUACGAGUUUAUUGCUTT against Phc1	0.722
GGAGAGCUGGAACAAUAGCTT against Bcl2l2	2.66 (active)
GGCACUCAGUAACUGCAUGTT against Gababrbp	-0.611
GGAUGUCAGCUGGUGGUUATT against Tmprss6	-0.447
GGCCAUCGAACUCAAUCUCTT against 2810002D13Rik	0.717
CCUCCGUUUGAUGACUCAATT against Tcte3	0.671
GGAGGAAGAAACAGAACCATT against A930021G21Rik	-2.36
CGAGUUCGGUAUGAGUGGATT against Clptm1	-1.24
GCUGAAAUCAGAAGCUAACTT against Casc3	0.845
CGAAGGACAAAAUAUCAGCTT against 4930517G15Rik	-0.16

Sequence	z-score
GGUGAAAUAGCUAAAUCAUTT against Usp15	-0.572 (active)
GCCGAAUCCGAACAAAACCTT against Tat	1.35 (active)
GGAUAAUUCAGACAACAAUTT against Fus	3.47 (active)
GGUAUUCUCUAAGAAGGAGTT against Ccbl1	-0.635
CCCGCUCAAGAUCCUGUUUTT against 2310011J03Rik	-1.85
CCCUUGUGAUGUGGUGAAGTT against Slc25a22	-1.58
GGGUAGCUGGCGAAUCAAATT against Ptpro	1.43
GGUGAUAUUAUACAUUCACTT against Rnd1	0.43
CCUUAUCCAAGAGUAGGGCTT against AY534250	1.03
GGAAGUCAGACAGAUUUAATT against Prss33	3.17 (active)
CCAGUUGGAAAUAUGACGATT against 2510002A14Rik	0.99
CCUAUUUUUUCUCCACUGATT against Sntg1	-0.718
GGACAAACAUUGGAUUGAUTT against 0610009C03Rik	0.453
GUACGUCAUGGGUCACUUCTT against Pomc1	-0.0856
GGACCAGGUAUUCAUGAUCTT against Sema3c	1.79
GGAAUCCAUGCAGAAAUAATT against Pcdhga6	1.54
CCUAAAACUCACCAUAGAGTT against Nfatc3	-0.0858
GGACUUUUACCAGUUCUCCTT against Ece2	0.967
GCCAUUCCGGCAGUAUUACTT against Pdcd7	0.524
GGUCAUUUCAAGUGCUAAGTT against D7Ertd680e	1.01
GGAACUGAUAACCAGCCAGTT against 1700029B21Rik	-0.44
GGAUGAAAUUAACUCUGAATT against Adprt1	2.49 (active)
